# Results from PubChem BioAssay AID686970 (National Center for Advancing Translational Sciences (NCATS), 2013).
# The campaign covered roughly 360,000 compounds. About 6,000 (1.7%) were called active. Inconclusive results (about 8%) are left out. Calls follow the shape of the dose curve; as a rule, active = well fitted cell-killing curve with a large enough effect; inconclusive = small, poorly fitted or top-dose-only effect, or effect the other way; inactive = flat fitted curve, though single readings scatter. The entries come from a sample that favours actives as a whole. Entries that show only a call come without a potency.
# Experiment: qHTS for induction of synthetic lethality in tumor cells producing 2HG: qHTS for the HT-1080-NT fibrosarcoma cell line;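 also: NT is the 2HG producing partner of a matched IDH1 knockdown line; nearly all actives have a fitted effect of over 55% in size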
# Conditions: HT-1080-NT fibrosarcoma viability, CellTiter-Glo ATP luminescence, 48 h; series mostly up to 46.1 µM
# How it was run: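 A 48-hour cytotoxicity screen used HT-1080-NT cells plated 2 hours before compound delivery. ATP-based CellTiter-Glo luminescence measured viability, normalized to DMSO and no-cell controls.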
# Potency is read from the fitted curve at half-maximal effect.
row,Compound,Potency
1,CCN(CC)CCn1c2ccc(Cl)cc2c2nc(C)sc21,28.2 µM (active)
2,O=S(=O)([N-]c1nc2ccccc2nc1-[n+]1ccc(Cc2ccccc2)cc1)c1ccc(Br)s1,14.6 µM (active)
3,Oc1ccc(/C=N/N(Cc2ccccc2)c2ccccc2)cc1,20.6 µM (active)
4,CN(C)CCNC(=O)/C(=C/c1cccc([N+](=O)[O-])c1)NC(=O)c1ccccc1,inactive
5,C#Cc1cc(N2CCN(C(=O)c3ccoc3)CC2)n2nc(-c3cccc(Cl)c3)cc2n1,14.6 µM (active)
6,Cc1ccc(-c2cc(=O)c3ccc(F)cc3[nH]2)cc1,inactive
7,NC(=O)CSc1nnc(NC(=O)c2ccc3ccccc3c2)s1,inactive
8,Cc1cccc(-n2ncc(Cl)c(Cl)c2=O)c1,5.8 µM (active)
9,CC1Cc2[nH][nH]c(=O)c2C(C2CC2)O1 (stereo not given),inactive
10,CC1=CC(C)(C)NC(=S)N1c1ccccc1,11.2 µM (active)
11,CC1(C)CCc2cc(S(=O)(=O)N3CCN(c4nc(-c5cccs5)nc5ccccc45)CC3)ccc2O1,inactive
12,COc1ccc(S(=O)(=O)N2CCCCCC2)cc1NC(=O)Cc1ccc(OC)c(OC)c1,inactive
13,Cc1ccccc1Cn1c(C)c(C(=O)NCc2cccc(C(F)(F)F)c2)sc1=O,inactive
14,CC1(C(=O)NCc2ccccc2)CSCC(=O)N1CCCn1ccnc1 (stereo not given),inactive
15,COc1ccccc1-c1cc2nc(NCc3cccc(Cl)c3)ccn2n1,inactive
16,Cc1cccc(NC(=O)CSc2nc3[nH]ncc3c(=O)[nH]2)c1,inactive
17,COc1ccc(-c2ccc(C(=O)NC(C)C)c3occc23)c(C)c1,inactive
18,O=C(Nc1nnc(S(=O)(=O)N2CCOCC2)s1)c1cccc(Br)c1,inactive
19,CSc1nc(N(C)NC(=O)c2cccc(C)c2)c2ccccc2n1,0.13 µM (active)
20,CC1CCCC(C)N1C(=O)COC(=O)c1ccccc1C(=O)c1ccccc1 (stereo not given),inactive
21,CCCCOCCCNC(=O)C[C@@H]1C[C@@]2(C(=O)OCC)CCCC=C2N(CCC2=CCCCC2)C1=O,16.4 µM (active)
22,COc1ccccc1N1CCN(C(=O)c2c(-c3c(Cl)cccc3Cl)noc2C)CC1,inactive
23,COc1ccc(C2Nc3ccc(NC(=O)COC(C)=O)cc3C(=O)N2Cc2ccccc2)cc1COc1ccc(NC(C)=O)cc1 (stereo not given),inactive
24,CC1CCCC(NC(=O)COC(=O)c2ccccc2C(=O)N(C)C2CCCCC2)C1C (stereo not given),inactive

row,Compound,Potency
1,O=C(Nc1cccc(-c2cscn2)c1)C1CCN(Cc2ccsc2)CC1,inactive
2,Cc1ccccc1C1=N/C(=C/c2cccnc2)C(=O)O1,inactive
3,CN(C)CCCN(C(=O)c1ccc(S(=O)(=O)N2CCCCCC2)cc1)c1nc2ccc(Br)cc2s1,18.4 µM (active)
4,Cc1ccc(S(=O)(=O)N2CCOCC2)cc1NC(=O)c1ccncc1,inactive
5,Cc1cccc(-c2ncc(CN3CCC(CO)(CCCc4ccccc4)CC3)cn2)c1,inactive
6,CCOCc1nnc(NC(=O)CSc2ccc(C)cc2)s1,inactive
7,CCc1nc2c(OCCOc3ccccc3)cccn2c1N(C)C(=O)c1cccs1,inactive
8,CCCCCCCCn1c2c(c(=N)c3c1CCC3)CCCC2,16.4 µM (active)
9,CCCCCCNC(=O)O[C@H]1CN(C(=O)OC(C)C)N(C(=O)OC(C)C)[C@@H]2CN(S(=O)(=O)c3ccc(C)cc3)C[C@]12O,20.6 µM (active)
10,CC1(C(=O)Nc2cccc3cccnc23)CCN1C(=O)CCC1CCCC1 (stereo not given),inactive
11,O=C1c2ccccc2C(=O)N1CCC#Cc1ccc2cc(C3(O)CCCCC3)oc(=O)c2c1,inactive
12,Cc1ccccc1NC(=O)NCC1CCN(Cc2cccc(Cl)c2)CC1,inactive
13,O=C(O)C1CC(=O)N(Cc2cccnc2)C1 (stereo not given),inactive
14,CC1(C(=O)NS(=O)(=O)C2CC2)CCCN(C(=O)CSc2ccccc2)C1 (stereo not given),inactive
15,CC(=O)Nc1cccc(Nc2ccc(C#N)cc2)c1,inactive
16,Cc1ccc(S(=O)(=O)N2CC[C@H]3[C@@H](C2)C(=O)C[C@@H](c2ccccc2)N3S(=O)(=O)c2ccc(C)cc2)cc1,inactive
17,CCOC(=O)[C@]12CCCC=C1N(CCC1=CCCCC1)C(=O)[C@H](CC(=O)N1CCSCC1)C2,inactive
18,COc1cc(C(C)=O)ccc1OC(C)C(=O)Nc1ccc(S(=O)(=O)N2CCCC2)cc1 (stereo not given),inactive
19,COc1ccc(-c2csc(Nc3cccc(C)n3)n2)cc1OC,inactive
20,Cc1cccc(C)c1-n1nnnc1C1(C)CCC(=O)N1CCOc1ccccc1 (stereo not given),inactive
21,Cc1cc(C(=O)CCl)c(C)n1CC1COc2ccccc2O1 (stereo not given),14.6 µM (active)
22,CCc1nc2ccc(C(=O)NC3CCN(Cc4ccccc4)CC3)cn2c1N(CC)CCOC,inactive
23,C#CCOCCOCCOCCNc1nc(N2CCN(C(=O)[C@H](C(C)C)n3cc(CCO)nn3)CC2)nc(N2CCN(C(=O)[C@H]([C@@H](C)CC)n3cc(CCCN=C(N)N)nn3)CC2)n1,inactive
24,CCn1cc(CN2CCC(n3nccc3NC(=O)CCCc3ccccc3)CC2)c(C)n1,inactive

row,Compound,Potency
1,COC(=O)[C@H]1C[C@H](OC(=O)NCc2ccccc2)[C@@]2(O)CN(S(=O)(=O)c3ccc(C)cc3)CC2[C@H]1C(=O)OC (stereo not given in full),inactive
2,O=C(C(=O)N1CCC(c2ccccc2)CC1)c1ccccc1,inactive
3,COc1ccc(-c2ccc3[nH]c4c(c3c2)CCN2C[C@H]3[C@H](C)ON(C)[C@H]3C[C@@H]42)cc1,inactive
4,O=c1c2c3c(sc2n(CCN2CCCC2)c(=O)n1Cc1ccccc1)CCCCC3,inactive
5,CC(C)C[C@H]1CNC(=O)C(=O)N1C[C@@H]1CCCN1C[C@H](Cc1ccccc1)N1C[C@H](CC(C)C)N(CC2CCCCCC2)C(=O)C1=O,inactive
6,C=CCNC(=O)/C(=C\c1cccc([N+](=O)[O-])c1)NC(=O)c1ccccc1,inactive
7,Cc1c(CN2CCC(CO)(CCOc3ccccc3)CC2)[nH]c2ccc(Cl)cc12,25.9 µM (active)
8,CC(=O)C[C@@H]1OC[C@H](C)N1S(=O)(=O)c1ccc(C)cc1,inactive
9,CC1(C(=O)NS(=O)(=O)c2ccc(C#N)cc2)CCN1C(=O)c1ccc(C2CCCCC2)cc1 (stereo not given),inactive
10,CCc1nc2c(OCCOc3ccccc3)cccn2c1N(C)C(=O)c1ccccc1F,inactive
11,C[C@@H]1CN([C@@H](C)CO)C(=O)c2cc(Br)cnc2O[C@@H]1CN(C)C(=O)C1CCCCC1,inactive
12,CN(C)C(=O)c1cccc(-c2cnc3c(NC=O)cc(-c4ccc(C(=O)N5CCOCC5)cc4)cn23)c1,inactive
13,Cc1nc2ccccn2c(=O)c1NC(=O)c1ccc(Br)o1,inactive
14,CC1(C(=O)Nc2ccc3c(c2)OCCO3)CN(S(C)(=O)=O)CC(=O)N1Cc1cccc(F)c1 (stereo not given),inactive
15,O=C(NCCc1ccccc1)C1CCN(S(=O)(=O)c2ccc(Br)s2)CC1,inactive
16,N=c1c2c(-c3ccccc3)c(-c3ccccc3)oc2ncn1Cc1ccco1,23.1 µM (active)
17,Cc1ccc(-c2ccc(CN3C(C)C(=O)N(Cc4cn(CCC5OCCCO5)nn4)CCS3(=O)=O)cc2)cc1 (stereo not given),inactive
18,CCCCn1nnnc1C(c1cc2ccccc2o1)N(C)Cc1ccc(Cl)c(Cl)c1 (stereo not given),inactive
19,c1ccc2c(NC3C4CC5CC(C4)CC3C5)nc(N3CCOCC3)nc2c1 (stereo not given),14.6 µM (active)
20,Cc1ccc(OS(=O)Nc2cccc3nccnc23)cc1 (stereo not given),11.2 µM (active)
21,NC1=CC(=O)C(=O)c2cccnc21,25.9 µM (active)
22,O=C(Nc1cc(C(F)(F)F)ccc1Cl)C(=O)N1CCCCC1,inactive
23,COc1ccccc1NC(=O)C1=C(C)Nc2nc3ccccc3n2C1c1cccs1 (stereo not given),7.31 µM (active)
24,O=S1(=O)CC(N2CCN(Cc3ccccc3F)CC2)CN1Cc1cn(Cc2cccc(C(F)(F)F)c2)nn1 (stereo not given),inactive

row,Compound,Potency
1,Cc1ccccc1N(C(=O)CNC(=O)c1cccs1)C(C(=O)NC1CCCC1)c1ccncc1 (stereo not given),inactive
2,Cc1cc2oc(=O)cc(CN(C)Cc3ccccc3)c2cc1Cl,inactive
3,O=C(/C(=C/c1cccc(Cl)c1)c1nc2ccccc2[nH]1)c1ccccc1,5.17 µM (active)
4,COc1ccccc1N1CC(C(=O)Nc2ccc(S(=O)(=O)N3CCOCC3)cc2)CC1=O (stereo not given),inactive
5,COc1cc(NC(=O)c2cncc(-c3ccc(C#N)cc3)c2)cc(C(=O)Nc2cccc(C(F)(F)F)c2)c1,inactive
6,c1ccc(Cn2nnc3c(N4CCCCC4)ncnc32)cc1,inactive
7,CC(Sc1ccc(S(=O)(=O)N2CCN(C)CC2)cn1)C(=O)NC1CCCC(C)C1C (stereo not given),inactive
8,c1ccc(C(c2ccccc2)N2CCN(Cc3nnnn3C3CCCCC3)CC2)cc1,inactive
9,Cc1ccc(-n2c(SCC(=O)NCCC3=CCCCC3)nc3n[nH]c(C)c3c2=N)cc1Cl,23.1 µM (active)
10,Cc1ccc(CNC(=O)Nc2nnc([C@H]3C[C@H](O)[C@@H](CO)O3)s2)cc1,inactive
11,COc1ccc(C(C(=O)NC2CCCCC2)N(C(=O)CCl)c2ccccc2Cl)cc1 (stereo not given),18.4 µM (active)
12,COc1cccc(-c2cccc(NC(=O)C3CCN(C4CCC4)CC3)c2)c1,inactive
13,Cc1ccc(Nc2nc(-c3ccc(O)cc3O)cs2)nc1,1.64 µM (active)
14,COC(=O)C[C@H]1C=C[C@@H](NS(=O)(=O)c2ccc(C)cc2)[C@@H](CO)O1,inactive
15,COC(=O)C1C(=O)c2c([nH]c(C(=O)OCCSC)c2C)CC1C (stereo not given),inactive
16,CC(=O)Nc1ccc(NC(=O)CCCNC(=O)c2ccc(Cl)cc2)cc1,inactive
17,Cc1ccc(C(=O)OCC(=O)NC2CCCCCCC2)cc1C,inactive
18,CCn1c(=S)[nH]c2sc3c(c2c1=O)CCCCC3,inactive
19,O=C(NCc1ccc(Cl)cc1)C1CCN(S(=O)(=O)c2cccs2)CC1,inactive
20,CCCCc1ccc(S(=O)(=O)NC(=O)C2(C)CCN2C(=O)c2c(C)noc2C)cc1 (stereo not given),inactive
21,Cn1cccc1/C=N/NC(=O)c1ccc(OC(F)(F)C(F)F)cc1,inactive
22,CNc1cnc(-c2cc(OC)c(OC)c(OC)c2)cn1,inactive
23,CC(=O)c1cc(CN2CCC(C(=O)Nc3cccc(-c4cscn4)c3)CC2)cs1,inactive
